Sampled rows, rich in hits. Any-hit rate of the full collection: about 9.3%.
ELG1 repair inh = blocks ELG1-dependent DNA repair in HEK293T cells; HEK293T ELG1-luciferase reporter, luminescence, 16 h; DNA damage induced by 5-fluorouridine; Potency, µM (top dose mostly 46.1 µM), without a hit: at the highest dose activity change, negative = inhibition, actives largely listed as inhibitors; hit rate 2.3% among 330,000; also: % is scaled to controls: 0 for no effect and ±100 for the full control effect; nearly all actives have a fitted effect of over 55% in size
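Cells (2,000 per well) received 5-fluorouridine plus test compound or DMSO and were incubated 16 hr at 37 °C, 5% CO2. Luciferase activity was read by luminescence 30 min after ONE-Glo addition; signal suppression marked inhibition of damage-induced ELG1 function.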
SMN2 splice up = increases expression of the SMN2 splice variant; HEK293 SMN2-luciferase splicing reporter, luminescence, 30-36 h; Potency, µM (titrated, usually from 46.1 µM), without a hit: at the highest dose activity change, positive = activation, most hits filed as activators; hit rate 2.8% among 210,000; also: % of control where 0% means no effect; nearly all actives have a fitted effect of over 55% in size
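HEK293 cells carry an SMN2 […]–luciferase reporter in which exon 7 inclusion puts luciferase in frame. Cells were plated 10-12 h before compound addition, then incubated 30-36 h at 37C. ONE-Glo luminescence was read; sodium butyrate at 4.5 mM final served as control.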
FLuc counter = counter-screen for miR-21 project: firefly luciferase inhibitors or activators; purified FLuc, Km substrates, luminescence inhibition; Potency, µM (top dose mostly 57.5 µM), for inactives: at the top dose activity change, negative = inhibition, actives largely listed as inhibitors; hit rate 6.9% among 360,000; AID 588342; P08659;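 also: plate controls were vehicle for no effect and reference inhibitor for full effect; nearly all actives have a fitted effect of over 55% in size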
Target sequence (P08659 whole entry, looked up): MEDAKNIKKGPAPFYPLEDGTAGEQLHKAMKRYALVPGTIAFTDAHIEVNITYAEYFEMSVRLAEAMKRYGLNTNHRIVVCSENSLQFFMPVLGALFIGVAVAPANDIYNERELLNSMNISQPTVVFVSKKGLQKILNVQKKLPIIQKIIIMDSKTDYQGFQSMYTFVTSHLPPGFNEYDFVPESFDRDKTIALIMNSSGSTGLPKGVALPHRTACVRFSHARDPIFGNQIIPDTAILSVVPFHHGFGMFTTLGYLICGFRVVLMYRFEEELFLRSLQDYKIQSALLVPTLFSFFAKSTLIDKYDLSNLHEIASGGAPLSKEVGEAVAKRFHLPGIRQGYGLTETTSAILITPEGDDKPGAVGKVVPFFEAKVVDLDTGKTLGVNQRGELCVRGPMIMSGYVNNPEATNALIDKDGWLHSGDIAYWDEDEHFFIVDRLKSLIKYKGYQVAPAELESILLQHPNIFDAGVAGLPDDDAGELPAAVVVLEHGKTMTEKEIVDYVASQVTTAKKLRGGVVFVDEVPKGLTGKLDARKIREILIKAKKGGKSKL
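Purified P. pyralis luciferase, 10 nM final, with Km-level 10 uM D-luciferin and 10 uM ATP in 50 mM Tris acetate pH 7.5, 10 mM Mg acetate, 0.01% Tween-20, 0.05% BSA; 6-point qHTS titration about 60 µM downward; luminescence read.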
Rab9 prom act = activates the Rab9 promoter; Huh7 Rab9 promoter-luciferase reporter, luminescence, 24 h; AID 485297; Potency, µM (titrated, usually from 9.22 µM), without a hit: top-dose activation, negative = inhibition, hits mostly activators; hit rate 2.8% among 320,000; also: % of control where 0% means no effect; nearly all actives have a fitted effect of over 60% in size
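Luciferase signal after 10 min detection reagent at ambient indicates Rab9 promoter upregulation; stably transfected Huh7 cells were treated 24 h with compound in DMSO at 37 °C, 5% CO2.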
ELG1 genotoxic = inducers of genotoxicity in HEK293T ELG1-luciferase cells | HEK293T ELG1-luciferase reporter, luminescence, 16 h | Potency, µM (top dose mostly 46 µM), without a hit: top-dose activity change, positive = activation, hits mostly activators | hit rate 1.3% among 330,000 | AID 504466; also: % of control where 0% means no effect; nearly all actives have a fitted effect of over 60% in size
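Reporter readout depends on ELG1 protein level, which increases with genetic stress. After 16 hr compound exposure at 37 °C, luciferase activity was quantified using ONE-Glo.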
NPC1 prom act = activates the NPC1 promoter; hit rate 2.4% among 320,000; Potency, µM (series often up to 9.22 µM), for inactives: at the top dose activation, most hits filed as activators; AID 485313; Huh7 NPC1 promoter luciferase reporter, 24 h; also: % of control where 0% means no effect; nearly all actives have a fitted effect of over 60% in size
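Huh7 cells stably carrying NPC1 promoter–luciferase, plated in Opti-MEM with 10% FBS for 2 h, were exposed to compound in DMSO for 24 h at 37 °C; luciferase reagent was added for 10 min and luminescence read.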
An asterisk follows results filed as active; ? = inconclusive; / = not tested or not shown. Calls follow the shape of the dose curve; as a rule, active = well fitted curve in the direction sought with a large enough effect; inconclusive = small, poorly fitted or top-dose-only effect, or another doubt; inactive = no such curve, though single readings can be large; an effect the other way counts as inactive or inconclusive. Potency is read from the fitted curve at half-maximal effect.

SMILES | ELG1 repair inh | SMN2 splice up | FLuc counter | Rab9 prom act | ELG1 genotoxic | NPC1 prom act
Cc1cc(OCC(=O)Nc2cccc(S(=O)(=O)N3CCCCC3)c2)ccc1Cl | -13.1% | / | 6.75µM* | -1.6% | 0.2% | -2.4%
O=C(NCc1cccc(F)c1)c1ccc2nc(CCc3ccccc3)oc2c1 | / | / | -15.0% | / | / | /
O=C(Nc1ccc(N2CCCCC2)cc1)c1cncc(Br)c1 | -11.2% | ? | 6.01µM* | ? | 4.0% | 3.55µM*
CCCCC(=O)NC(c1ccccc1Cl)c1ccc2cccnc2c1O (configuration not stated) | 3.26µM* | / | 2.8% | -43.1% | 6.8% | -29.2%
CSc1ncccc1C(=O)OCC(=O)NC1CC1 | 11.5% | / | 2.3% | -0.1% | 2.3% | 1.3%
Cc1ccc(CN2CCN(C(=O)c3ccncc3)CC2)cc1 | -1.3% | / | 1.4% | -5.6% | -4.3% | -3.3%
COc1ccc2nc(C)cc(N3CCC(C(N)=O)CC3)c2c1 | 0.4% | -19.6% | -2.1% | -2.4% | 0.6% | 0.4%
O=C1CC(/C=C/c2ccc(Cl)cc2)=Nc2ccccc2N1 | ? | / | 4.26µM* | 1.26µM* | ? | 2.24µM*
COc1ccc2c(c1OC)C(=O)N(c1cccc(C(F)(F)F)c1)C2 | ? | 12.6µM* | 5.36µM* | 4.47µM* | ? | ?
O=C(c1ccc(Cl)cc1)c1cnc(-c2ccccc2)s1 | ? | 3.4% | ? | 2.82µM* | 12.7% | 2.24µM*
COc1ccc(/C=C2/SC(=S)N(CCCC(=O)Nc3ccccc3C(=O)O)C2=O)cc1 | -1.8% | / | 26.9µM* | -8.4% | -14.2% | -19.5%
COc1ccc(-c2noc(CCc3ccccc3)n2)cc1 | ? | 22.7% | 15.1µM* | ? | ? | ?
O=C(O)C1CCN(C(=O)COc2ccc3c4c(c(=O)oc3c2)CCCC4)CC1 | ? | / | -21.1% | -6.7% | 1.8% | -0.5%
COc1ccccc1-c1nn2c(-c3ccco3)nnc2s1 | ? | 23.7% | 5.36µM* | ? | 18.4µM* | ?
Cc1cccc(C(=O)Nc2cccc(C(=O)OCc3cc(=O)n4nc(C(C)C)sc4n3)c2)c1 | / | / | -19.9% | / | / | /
COc1cc(/C=N/NC(=O)c2csc3c2CCCC3)cc(OC)c1O | -0.6% | 7.8% | -19.2% | -0.4% | -1.1% | 7.0%
CCCCN(C(=O)Cc1ccc(S(=O)(=O)N2CCOCC2)s1)c1c(N)n(CCCC)c(=O)[nH]c1=O | 21.4% | / | 1.4% | -4.1% | 0.6% | -3.8%
Cc1ccc(-c2nc(-c3ccncc3)no2)cc1Cl | ? | / | 2.69µM* | 3.16µM* | ? | 2µM*
CCc1ccc(NS(=O)(=O)c2ccc(NC(=O)N3CCCC3)cc2)cc1 | / | / | 2.2% | / | / | /
COc1ccc(NC(=O)N2CCOCC2)cc1 | 4.4% | / | -0.6% | 6.6% | 1.4% | 2.3%
COc1ccccc1N1CCN(C(=O)CCNS(=O)(=O)c2ccc3c(c2)CCN3C(=O)C2CC2)CC1 | / | / | -0.8% | / | / | /
COc1cc(Nc2nc3c(S(=O)(=O)c4ccc(C)c(C)c4)nnn3c3ccsc23)cc(OC)c1 | / | / | -0.3% | / | / | /
Cc1nn(C)c(C)c1S(=O)(=O)N1CCC(C(=O)Nc2ccc3c(c2)OCCO3)CC1 | ? | 1.3% | 15.1µM* | 20.3% | 18.4µM* | 10.7%
Cc1ccc(C)c(NC(=O)c2ccc3c(c2)CCCN3S(C)(=O)=O)c1 | / | 0.7% | -1.3% | / | / | /
O=C(Nc1nsc(-c2ccccc2)n1)c1cccs1 | ? | 3.16µM* | 4.26µM* | 1.12µM* | 0.581µM* | 1.58µM*
CCOC(=O)c1ccc(NC(=O)N2CCN(C3CCCCC3)CC2)cc1 | 0.2% | 27.2% | 0.6% | -3.6% | -0.1% | -2.1%
O=C(CSc1ncn(-c2ccccc2)n1)Nc1nncs1 | 2.7% | 1.2% | -6.9% | -8.6% | -0.5% | 3.6%
